In all, about 16,000 compounds went through this assay and about 5,100 (32%) were called active. About 25% were inconclusive and are not listed. Calls come from the whole dose curve; as a rule, active = well fitted curve in the direction sought with a large enough effect; inconclusive = small, poorly fitted or top-dose-only effect, or effect the other way; inactive = no such curve, though single readings can be large or run the other way. The list shows a part of the results.
% is set by controls: 0 for no effect and ±100 for the full control effect.

Cytochrome P450 3A4 (Homo sapiens), sequence (P08684 whole entry, looked up): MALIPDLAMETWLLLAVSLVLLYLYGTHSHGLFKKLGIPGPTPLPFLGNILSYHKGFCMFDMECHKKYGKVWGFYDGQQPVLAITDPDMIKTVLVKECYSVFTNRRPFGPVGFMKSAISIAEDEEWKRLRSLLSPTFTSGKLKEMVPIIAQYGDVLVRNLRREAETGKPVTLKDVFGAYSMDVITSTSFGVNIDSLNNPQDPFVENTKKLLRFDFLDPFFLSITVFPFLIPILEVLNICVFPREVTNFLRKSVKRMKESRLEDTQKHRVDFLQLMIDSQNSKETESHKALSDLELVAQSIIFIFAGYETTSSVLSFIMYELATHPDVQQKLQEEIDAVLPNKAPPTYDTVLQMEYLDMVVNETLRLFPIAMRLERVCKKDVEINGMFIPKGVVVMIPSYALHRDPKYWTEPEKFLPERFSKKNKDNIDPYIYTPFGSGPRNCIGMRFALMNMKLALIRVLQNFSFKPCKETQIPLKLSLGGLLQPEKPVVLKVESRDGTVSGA

The experiment addresses Cytochrome P450 3A4 (Homo sapiens) (UniProt P08684). The experiment is described as follows: Cytochrome panel assay with activity outcomes. To be noted: recombinant CYP, pro-luciferin dealkylation, luminescence, p450-cyp3a4; series mostly up to 57.1 µM.
Take `COC(=O)c1ccc(NC(=O)c2cc3sccc3n2C)cc1`: the AC50 entry was “inactive”.

As for `O=[N+]([O-])c1ccc(Cl)c(/C=N/N2CCN(Cc3ccccc3)CC2)c1`, the AC50 result was “inactive”.

With `O=C(CCn1nc(-c2ccc(Cl)cc2)ccc1=O)NCc1ccccn1`, the concentration at half-maximal activity (AC50) was 10 µM (active).

Turning to `CN1[C@@H](CC(=O)c2ccccc2)CCC[C@@H]1C[C@@H](O)c1ccccc1`, the AC50 entry was “inactive”.

As for `Cc1cc(C)c(NC(=O)C(C)Sc2nnc(-c3ccco3)n2-c2ccccc2)c(C)c1` (configuration not stated), the AC50 is 3.55 µM (active).

Take `O=C(c1cccc(F)c1)N1CCC[C@@]2(CCN(c3ccccc3)C2)C1`: the half-maximal activity concentration (AC50) was 6.31 µM (active).

In the case of `COc1ccc(COC(=O)N/N=C(\C)CC(=O)Nc2c(C)cc(C)cc2C)cc1`, the half-maximal activity concentration (AC50) was 1.78 µM (active).

Consider `COc1ccc(NC(=O)CC2C(=O)N(c3cccc(OC)c3)C(=O)N2C2CCCCC2)cc1` (configuration not stated), for which the AC50 was 8.91 µM (active).

Regarding `COCCN=C1Sc2nc3c(C)cccc3cc2CN1Cc1ccco1`, the AC50 was 14.1 µM (active).

`Cc1ccc2c(c1)[C@@H]1CN(C)CC[C@@H]1N2S(=O)(=O)c1ccc(F)cc1`: the half-maximal activity concentration (AC50) is 2 µM (active).

On to `CCOc1ccc(C2C(C(=O)O)c3ccccc3C(=O)N2CCN2CCOCC2)cc1` (configuration not stated), for which the AC50 entry is “inactive”.

Consider `Cn1c(=O)c2[nH]c(/N=N\N3CCN(CCO)CC3)nc2n(C)c1=O`, for which the activity, negative = inhibition was -17% [at 11.4 µM] (inactive).

Consider `CC(=O)OC[C@@H]1O[C@H](C/C=N\OC[C@@H](O)COCc2ccco2)C=C[C@@H]1OC(C)=O`, for which the activity, negative = inhibition is -26.2% [at 11.4 µM] (inactive).

Regarding `O=C1c2cccc3c(Nc4ccccc4Cl)c([N+](=O)[O-])cc(c23)C(=O)N1CCO`, the concentration at half-maximal activity (AC50) was 14.1 µM (active).

`O=C(C[C@@H]1C=Cc2ccccc2N1C(=O)c1ccccc1)c1ccccc1`: the AC50 is 3.98 µM (active).

Take `COc1ccc2nc(/N=C\N(C)C)sc2c1`: the AC50 result is “inactive”.

As for `COc1cccc(-c2ccc3ncnc(NCc4ccc(OC)cc4OC)c3c2)c1`, the concentration at half-maximal activity (AC50) was 2.51 µM (active).

As to `CC1=CC(C)(C)N(C)C(=O)N1c1ccc(Cl)cc1`, the activity, negative = inhibition was -0.338% [at 2.29 µM] (inactive).

In the case of `Nc1ncc(-c2ccccc2)n1CC1CCCO1` (configuration not stated), the concentration at half-maximal activity (AC50) is 7.08 µM (active).

For `CSc1nc(N)c2ncn([C@@H]3O[C@@H](COP(=O)(O)OP(=O)(O)O)[C@@H](O)[C@H]3O)c2n1`, the AC50 result was “inactive”.

Turning to `CCOc1c2ccc(C(=O)NCc3ccc(OC(F)(F)F)cc3)cc2nn1C`, the activity, negative = inhibition is 16.7% [at 2.29 µM] (inactive).

Regarding `CCOc1cc(-c2noc(N)c2C#N)cc(OCC)c1OCC`, the concentration at half-maximal activity (AC50) was 0.2 µM (active).

On to `Cc1cccc(OCCCC(=O)Nc2ccccc2C(F)(F)F)c1`, for which the AC50 is 14.1 µM (active).

With `O=C(O)/C=C/c1cn(-c2ncc(C(F)(F)F)cc2Cl)c2ccccc12`, the AC50 result is “inactive”.

`CCOc1ccccc1NC(=O)C(=O)NCC1CCCN1CC` (configuration not stated): the AC50 entry is “inactive”.

On to `CCNC(=O)NC(=O)CSc1nc2ccccc2n1CC(C)C`, for which the AC50 was 12.6 µM (active).

Regarding `COc1ccc(C(=O)Nc2nc3c(s2)Cc2cc(OC)ccc2-3)cc1`, the concentration at half-maximal activity (AC50) was 11.2 µM (active).

Turning to `O=C(c1ccccc1)[C@@H]1O[C@H]1c1ccc(-c2ccccc2)cc1`, the AC50 entry is “inactive”.

Turning to `CN1CCN(S(=O)(=O)c2cc([N+](=O)[O-])ccc2N2CCCCCC2)CC1`, the AC50 is 0.794 µM (active).

Consider `COc1ccccc1N1CCN(CCCCNS(=O)(=O)c2cccc3c(N(C)C)cccc23)CC1`, for which the AC50 is 2.51 µM (active).

With `CCCOc1ccc(CSC(CC(=O)O)C(=O)O)cc1` (configuration not stated), the AC50 result was “inactive”.

Consider `C[N+](C)(C)CCCCCC[N+](C)(C)C`, for which the AC50 result is “inactive”.

Regarding `Oc1c(CN2CCN(c3ccccc3)CC2)cc(Br)c2cccnc12`, the activity, negative = inhibition is 0.931% [at 11.4 µM] (inactive).

For the molecule `COCCCNC(=O)C1CCC(=O)N1Cc1ccccc1Cl` (configuration not stated), the activity, negative = inhibition is -20.1% [at 11.4 µM] (inactive).

For `O=C(CSc1nc2ccccc2s1)NNC(=S)Nc1ccc(Br)cc1`, the AC50 was 2.51 µM (active).

For the molecule `c1ccc(CCSc2nccn2-c2ccccc2)cc1`, the AC50 was 14.1 µM (active).

On to `CC(=O)c1cc2c(cc1NC(=O)c1c(-c3ccccc3)noc1C)OCO2`, for which the concentration at half-maximal activity (AC50) was 1.58 µM (active).

On to `N#Cc1cccc(NC(=O)N2CC3(CCN(C(=O)c4ccco4)CC3)C2)c1`, for which the AC50 result was “inactive”.

In the case of `COc1ccc(-c2nc3cnc(Nc4ccccc4)nc3n(CCC#N)c2=O)cc1`, the AC50 entry is “inactive”.

Regarding `c1ccc(CNc2ncnc3ccc(-c4ccc5c(c4)OCO5)cc23)cc1`, the AC50 is 2 µM (active).

For `CCCC(=O)Nc1cc(-c2cn3cccnc3n2)ccc1OC`, the AC50 result is “inactive”.

For `Clc1ccc(-c2nc3ncccn3c2Nc2ccc3c(c2)OCCO3)cc1`, the half-maximal activity concentration (AC50) is 4.47 µM (active).

Take `CCOC(=O)c1cn(-c2nc(-c3ccc(Cl)cc3)cs2)c2c(F)c(N3CC(C)OC(C)C3)c(F)cc2c1=O` (configuration not stated): the AC50 entry is “inactive”.

In the case of `COC(=O)N1CCC[C@@]2(CCN(C(c3ccccc3)c3ccccc3)C2)C1`, the AC50 result was “inactive”.

For `CCCCCCCCCCCCCC(=O)O[C@H](CC(=O)O)C[N+](C)(C)C`, the AC50 result is “inactive”.

For the molecule `Fc1ccc(-c2ccnc3nc(N4CCOCC4)nn23)cc1`, the AC50 result is “inactive”.

Turning to `O=c1cnc2cnc(Oc3cccc(Cl)c3)nc2n1C[C@H]1CCCO1`, the AC50 entry is “inactive”.

With `Cn1c(CN2CCOCC2)nnc1SCc1ccccc1`, the concentration at half-maximal activity (AC50) is 10 µM (active).

On to `O=C1CSC2(CCN(CCCN3c4ccccc4Sc4ccc(Cl)cc43)CC2)N1`, for which the activity, negative = inhibition was -14.4% [at 11.4 µM] (inactive).

As to `COc1cccc(-c2nccc(NC3CCNCC3)n2)c1`, the AC50 result is “inactive”.

As for `O=C(COC(=O)c1ccccc1Nc1cccc(C(F)(F)F)c1)NCc1ccco1`, the AC50 is 22.4 µM (active).

For the molecule `COc1ccc(/C=C(/C#N)C(=O)Nc2cc(C)ccc2C)cc1C(=O)O`, the AC50 result is “inactive”.

Take `O=C1NC(=S)N/C1=C/c1cccc([N+](=O)[O-])c1O`: the AC50 entry was “inactive”.

Turning to `CCn1c(-c2nonc2NC(=O)c2ccccc2)nc2ccccc21`, the AC50 is 3.16 µM (active).

As for `O=C(c1cccc(F)c1)N1CCC2(CCN(Cc3ccccc3)CC2)CC1`, the AC50 entry was “inactive”.

With `CC(/C=N\NC(=O)Cn1c(C)nc2ccccc21)=C\c1ccccc1`, the AC50 entry is “inactive”.

As to `COC(=O)COc1ccc2c(-c3cccc([N+](=O)[O-])c3)cc(=O)oc2c1`, the AC50 result was “inactive”.

As for `CCn1c(-c2ccccc2Cl)nn(CC(=O)Nc2ccc(OC)cc2)c1=S`, the half-maximal activity concentration (AC50) was 5.01 µM (active).

`COCCNC(=O)CCCCCn1c(=S)[nH]c2ccccc2c1=O`: the AC50 was 8.91 µM (active).

Consider `O=C(c1ccccc1Nc1ccc(SC(F)F)cc1)N1CCCCC1`, for which the half-maximal activity concentration (AC50) is 14.1 µM (active).

As to `CCCS(=O)(=O)N1CCCC(C(=O)NCCCN2CCN(c3ccccc3F)CC2)C1` (configuration not stated), the AC50 result was “inactive”.

Take `O=C(/C=C/c1ccco1)NC(=S)Nc1ccc(N2CCOCC2)c(Cl)c1`: the activity, negative = inhibition is 12.4% [at 2.29 µM] (inactive).

As for `CN(Cc1ccco1)c1nc(-c2ccoc2)nc2ccccc12`, the AC50 is 25.1 µM (active).

Consider `Fc1ccc2nc(Nc3nc4c(s3)CCCC4)sc2c1`, for which the AC50 is 22.4 µM (active).

In the case of `CCNC(=O)c1ccc(-n2nc(C(F)(F)F)c3c2CCCC3)cc1`, the AC50 result was “inactive”.

`Cc1ccc(SCC(=O)NNC(=O)C2CCCCC2)cc1`: the half-maximal activity concentration (AC50) was 7.94 µM (active).

As to `C=CCn1c(Cc2c[nH]c3ccccc23)nnc1SCC(=O)NCc1ccccc1`, the activity, negative = inhibition is -3.87% [at 2.29 µM] (inactive).

For the molecule `CN(C)S(=O)(=O)c1nc(Cl)c2[nH]cnc2n1`, the activity, negative = inhibition was -5.34% [at 11.4 µM] (inactive).

For the molecule `Cc1ccc(OCCCN2C(=O)C(=O)c3cccc(C)c32)cc1`, the AC50 is 15.8 µM (active).

In the case of `O=C(O)c1cccc(OCCO)c1`, the activity, negative = inhibition was -12.1% [at 11.4 µM] (inactive).

Take `CC(C)[C@](N)(C(=O)O)c1ccccc1`: the activity, negative = inhibition was -13.2% [at 11.4 µM] (inactive).

In the case of `COc1ccc(O[C@H]2C=C[C@@H](c3ccccc3)O[C@H]2COC(=O)CC/C(C)=N/O[C@@H]2O[C@H](COC(C)=O)[C@H](OC(C)=O)[C@H](OC(C)=O)[C@H]2OC(C)=O)cc1`, the concentration at half-maximal activity (AC50) is 5.01 µM (active).

For the molecule `CC(C)CNC(=S)N1CCN(C)CC1`, the AC50 entry is “inactive”.

Consider `N#C/C(=C\Nc1ccccn1)C(=O)c1ccco1`, for which the activity, negative = inhibition was -18.7% [at 11.4 µM] (inactive).

With `COC(=O)c1cc2c(ccn2-c2ccc(F)cc2)n1CC(C)C`, the AC50 entry was “inactive”.

Consider `CCOC(=O)N/N=C(/C)c1ccc([N+](=O)[O-])o1`, for which the activity, negative = inhibition was -3.74% [at 2.29 µM] (inactive).

`COc1cccc(-c2nnc3sc(-c4ccc(C)cc4)nn23)c1`: the AC50 is 7.94 µM (active).

Take `COc1ccc(/C(O)=C2/C(=O)C(=O)N(Cc3cccnc3)C2c2ccco2)cc1OC` (configuration not stated): the AC50 is 14.1 µM (active).

Take `COc1ccc2c(c1OC)C(=O)OC2Nc1ncccc1C` (configuration not stated): the activity, negative = inhibition was -2.44% [at 2.29 µM] (inactive).

`O=C(CN1C(=O)NC2(CCCC2)C1=O)NCCC1=CCCCC1`: the AC50 entry is “inactive”.

For `O[C@H](CCCN1CCN(c2ncc(F)cn2)CC1)c1ccc(F)cc1`, the AC50 result was “inactive”.

As to `CC[C@@H](CS(=O)(=O)O)[N+](=O)[O-]`, the activity, negative = inhibition was -18% [at 11.4 µM] (inactive).

Regarding `CN(C)c1ncc2nc(-c3ccc(F)cc3)c(=O)n(C3CC3)c2n1`, the AC50 result was “inactive”.

For `c1ccc2c(c1)oc1c(NCCCn3ccnc3)ncnc12`, the AC50 was 0.631 µM (active).

`COc1c(O[C@H]2O[C@@H](CO)[C@@H](O)[C@@H](O)[C@@H]2O)cc2c(c1OC)-c1ccc(SC)c(=O)cc1[C@H](NC(C)=O)CC2`: the AC50 result was “inactive”.

Take `COc1ccc(/C=C/c2ccncc2)cc1`: the concentration at half-maximal activity (AC50) was 1.58 µM (active).

`O=S(=O)(c1ccccc1)N1CCC2(CCCN(c3ccccc3)C2)CC1`: the AC50 is 3.98 µM (active).

As to `CSc1nc(C2CC2)cc(-c2cccs2)c1C#N`, the AC50 result was “inactive”.

`Cc1ccc(-c2cc(C(=O)NCc3ccco3)c3ccccc3n2)s1`: the AC50 was 10 µM (active).

In the case of `COC(=O)C/C=C\[C@@H](C)[C@@H]1C=C[C@H](OC(C)=O)[C@H](COC(C)=O)O1`, the activity, negative = inhibition was -23.4% [at 11.4 µM] (inactive).

As for `Cc1cc(N)n(-c2ccc3ccccc3c2)n1`, the concentration at half-maximal activity (AC50) is 28.2 µM (active).

As for `CCSc1nnc(NC(=O)Cc2ccc(OC)c(OC)c2)s1`, the activity, negative = inhibition was -2.65% [at 2.29 µM] (inactive).

As to `CCCC(=O)Nc1c2c(nn1-c1ccc(C)cc1C)CSC2`, the half-maximal activity concentration (AC50) is 7.08 µM (active).

In the case of `Cc1cnc(CNc2cc(-c3ccccc3CN(C)C)ncn2)cn1`, the AC50 entry is “inactive”.

With `CCOC(=O)/C(=C/Nc1ccccc1)[N+](=O)[O-]`, the AC50 result is “inactive”.

As for `FC(F)(F)c1ccccc1-c1ccc2ncnc(NCc3cccnc3)c2c1`, the AC50 is 1.58 µM (active).

With `COc1cccc(C(=O)Nc2ccc(NC(=O)c3ccco3)cn2)c1`, the activity, negative = inhibition is -4.16% [at 2.29 µM] (inactive).

These data come from PubChem BioAssay AID1851 (National Center for Advancing Translational Sciences (NCATS), 2009).
